From PubChem BioAssay AID2384 (Southern Research Specialized Biocontainment Screening …, 2010)
In all, about 2,300 compounds went through this assay and about 1,100 (48%) were called active. No rule for the calls is given here. So high a share suggests a set chosen from earlier hits. The list shows a part of the results. Results with a measured potency or affinity are listed apart.

test: inhibitors in S. typhi counter-screen strain, dose response, counter-screen for PhoP regulon inhibitor project, fluorescence, 4 h (AID 2384); conditions: S. typhi GFP reporter counter-screen; series mostly up to 150 µM

SMILES	inhibition
Cc1ccc(-c2[nH]ncc2/C=N/n2c(C)nc3ccccc3c2=O)cc1	inactive
Cc1ccc(/C=N/n2c(C)nc3ccccc3c2=O)s1	inactive
O=C(C[n+]1cc(-c2ccccc2)n2c1CCC2)c1cccs1	inactive
CCOC(=O)Cc1csc(NC(=O)c2ccc(S(=O)(=O)N3CCCC3)cc2)n1	inactive
O=C(/C=C/c1ccc(O)cc1)c1ccccc1	inactive
COc1cccc(C2=NO[C@@H]3C(=O)N(Cc4ccccc4)C(=O)[C@H]23)c1OC	inactive
CCc1nnc(NS(=O)(=O)c2ccc(NC(=S)NC(=O)/C=C/c3ccc([N+](=O)[O-])cc3)cc2)s1	inactive
Cc1cc2ncn(/N=C/c3ccc([N+](=O)[O-])o3)c2cc1C	inactive
Cc1ccc2[nH]c(C(=O)O)c(NC(=O)CN3CCN(c4cccc(C)c4C)CC3)c2c1	inactive
Cc1ccc(C(C(=O)NCCc2ccccc2)N(C(=O)c2csnn2)C2CC2)o1 (stereo not given)	inactive
[O-][n+]1c2ccccc2cc2ccccc21	inactive
Cc1ccc(S(=O)(=O)NCC(=O)OCN2C(=O)c3ccccc3C2=O)cc1	inactive
CCCOc1ccc(N2C(=O)C3C(C(C)C)NC4(C(=O)c5ccccc5C4=O)C3C2=O)cc1 (stereo not given)	inactive
COc1ccc(-c2csc(N)n2)cc1F	inactive
Cc1nc2ccc(NC(=O)c3cccc(C(F)(F)F)c3)cc2o1	inactive
CNC(=O)Nc1cccc(C(F)(F)F)c1	inactive
O=C(CNC(=O)Cn1ccc2ccccc2c1=O)NCCCN1CCCCCC1	inactive
Cc1cc(C)cc(NC(=O)C(Sc2nnc(C)c(=O)[nH]2)c2ccccc2)c1 (stereo not given)	inactive
CCCC1C(c2ccc(OC)cc2)C(C#N)(C#N)C2(C#N)CC1(N)NC2=O (stereo not given)	inactive
O=C(Nc1ccc(Br)cc1)N1CCCCC1	inactive
CCNC(=S)N1CCN(CC)CC1	inactive
Cn1c(=O)c(=O)n(C)c2cc(S(=O)(=O)N3CCc4ccccc43)ccc21	inactive
CN1Cc2ccccc2N(CC(=O)NCc2ccccc2)C1=O	inactive

SMILES	inhibition
O=C1NC(=S)S/C1=C1\Sc2ccccc2N1CCCS(=O)(=O)O	inactive
Cc1cc(Cl)ccc1OCCCC(=O)N1CCCc2ccccc21	inactive
Cc1cc(NC(=O)CSc2nnc(-c3cccnc3)n2N)no1	inactive
O=C1N/C(=C/c2ccc(N3CCOCC3)cc2)C(=O)N1Cc1ccc(F)cc1	inactive
O=C(OCc1nc2ccccc2s1)c1ccco1	inactive
O=C(O)CC/C(=C\c1ccccc1[N+](=O)[O-])c1nc2ccccc2s1	inactive
C/C(=N\Nc1ccc(C)c(Cl)c1)c1cccnc1	inactive
CCOc1ccc(-c2nc(N)ncc2-c2ccccc2)c(O)c1	inactive
CCOc1ccc(NC(N)=O)cc1	inactive
CCOC(=O)c1ccc(NC(=O)C2CCC(CNc3c(N4CCOCC4)c(=O)c3=O)CC2)cc1 (stereo not given)	inactive
Cc1nnc(SCC(=O)N(C(C)C)C(C)C)[nH]c1=O	inactive
CCc1nc(SCC(=O)Nc2ccc(N(C)C)cc2)c2ccccc2n1	inactive
C#CCOC(=O)c1ccccc1C(=O)OCC#C	inactive
O=C(NCCCNc1ccnc2cc(Cl)ccc12)c1ccccc1F	inactive
COc1ccc(NC(=O)Cn2cnc3c(cnn3C(C)(C)C)c2=O)cc1OC	inactive
Cc1nc2cc(C(=O)N3CCC4(CC3)OCCO4)ccc2n1-c1cccc(F)c1	inactive
COC(=O)c1ccc(NC(=O)CO/N=C2\CCCc3nonc32)cc1	inactive
CCOc1ccc(Cl)cc1/C=N/O	inactive
COc1ccccc1/C=C/C(=O)Nc1cccc(C(C)=O)c1	inactive
COc1ccc2c(c1)CC1(CN2C)C(=O)NC(=O)N(CCc2ccccc2)C1=O (stereo not given)	inactive
CCOC(=O)c1nc2cc3n(c(CC(C)C)c-2c1C)CC(C)=C3C	inactive
CCOc1ccc(N2CC(C(=O)OCC(=O)NCc3ccccc3)CC2=O)cc1 (stereo not given)	inactive
CC(C)Oc1ccc(N2CC(C(=O)Nc3ccccc3F)CC2=O)cc1 (stereo not given)	inactive

SMILES	inhibition
COc1ccc2nc(NC(=O)C3CC(=O)N(c4ccccc4)C3)sc2c1 (stereo not given)	inactive
CCOC(=O)c1ccc(N2Cc3ccccc3C2=NC(=O)c2cccc([N+](=O)[O-])c2)cc1	inactive
COc1ccc(Nc2c3c(nc4ccc(C)cc24)CCC3)cc1	inactive
COc1cccc(-c2ccc(SCc3ccccn3)nn2)c1	inactive
COc1ccccc1-c1nc(C(F)(F)F)c(OC)o1	inactive
Cc1cc(C)cc(NC(=O)CSc2nnc(CNC(=O)c3cccs3)o2)c1	inactive
Cc1ccc(CSc2nc3c(c(=O)[nH]2)CCC3)cc1	inactive
Cc1ccc(C)c(OCC(=O)Nc2cccc(C(=O)O)c2)c1C	inactive
COc1cc(CNCCCN2CCOCC2)c(Br)cc1OCC(=O)Nc1ccccc1C	inactive
Fc1cccc(Cl)c1CSc1ccc(-c2ccco2)nn1	inactive
Cc1cccc(CSCCNC(=O)COc2ccc(Cl)cc2)c1	inactive
CCC(Oc1ccccc1)C(=O)Nc1nnc(S(=O)(=O)N2CCCCC2)s1 (stereo not given)	inactive
ON=C1/C(=N\O)CC2(C/C1=N/O)OCCO2	inactive
O=C(NCCOc1ccccc1)c1ncn[nH]1	inactive
CC(C)(C)c1ccc(OCCNC(=S)Nc2ccccc2)cc1	inactive
O=C(N/N=C/c1cccnc1)c1ccc([N+](=O)[O-])cc1Cl	inactive
O=C(O)COc1ccccc1/C=N/NC(=O)c1cccc(S(=O)(=O)N2CCOCC2)c1	inactive
Cc1noc(C)c1S(=O)(=O)N1CCC(Cc2ccccc2)CC1	inactive
Cc1cccc(C(=O)NCCC(=O)Nc2ccc(F)c([N+](=O)[O-])c2)c1	inactive
O=C(N/N=C/c1ccco1)c1cccc(NC(=O)c2cccc(Cl)c2)c1	inactive
O=[N+]([O-])c1ccc2oc(C3CCCCC3)nc2c1	inactive
CC(C)=CCN1CCN(Cc2nc(-c3ccccc3)cs2)CC1CCO (stereo not given)	inactive
CCO[C@H]1OC(C(=O)O)=C[C@@H](c2ccccc2)[C@@H]1CCCO	inactive

SMILES	inhibition
Cc1cccc2cc(C(c3nnnn3Cc3ccccc3)N3CCN(C)CC3)c(=O)[nH]c12 (stereo not given)	inactive
O=C(NC1=NCCS1)c1cccc2ccccc12	inactive
O=C1CCCC2=C1C(c1ccncc1)Nc1ccccc1N2 (stereo not given)	inactive
Clc1ccc(Nc2nc(C3CC3)cs2)cc1	inactive
CCn1nnnc1NCc1cccc(Cl)c1	inactive
CCN(CC(=O)Nc1ccc(C(=O)OC)cc1)C1CCCCC1	inactive
CC(c1ccccc1)(c1ccccc1)c1ccncc1	inactive
COc1ccc(C2C(C(=O)NCc3cccnc3)c3ccccc3C(=O)N2C)cc1OC (stereo not given)	inactive
C1=Nc2ccccc2CN1c1ccccc1	inactive
Cc1cc(C(=O)Nc2cccnc2)on1	inactive
CCC(Sc1nc2ccncc2[nH]1)C(=O)Nc1ccc(C)c(Cl)c1 (stereo not given)	inactive
CCCCNC(=O)CCC(=O)Nc1ccc2nc(N3CCC(C)CC3)cc(C)c2c1	inactive
Cc1cc(N2CCN(C3CCCCC3)CC2)nc2cccc(O)c12	inactive
COc1cccc2[nH]c3c(N4CCN(Cc5ccc6c(c5)OCO6)CC4)ncnc3c12	inactive
CCn1c(O)c(N=NC(=O)CNC(=O)/C=C/c2ccco2)c2ccccc21	inactive
COc1ccc2[nH]cc(C(=O)CCl)c2c1	inactive
O=C(NC1CCCCC1)c1ccc(S(=O)(=O)NCc2cccnc2)cc1	inactive
Cc1ccc(C)c(OCc2ccc(C(=O)NN)o2)c1	inactive
O=C(Cc1ccc(F)cc1)NC1CCCC1	inactive
Cn1ncc(N=Cc2ccccc2O)c1C(=O)N1CCOCC1	inactive
Cc1nc(-c2ccc(C(=O)N3CCOCC3)cc2)cs1	inactive
CCOc1ccc(NC(=S)Nc2cc(C)[nH]n2)cc1	inactive
CCOc1ccc(OCCSc2nc3ccccc3[nH]2)cc1	inactive

SMILES	inhibition
O=S(=O)(Nc1ncccn1)c1ccc(NC(=S)Nc2cccc(Cl)c2)cc1	inactive
Cc1cc(NS(=O)(=O)c2ccc(NC(=S)NC(=O)c3cccnc3)cc2)no1	inactive
Cc1ccc(NC(=O)OCc2cccs2)cc1	inactive
CC1CCCC(NC(=O)COC(=O)Cc2c[nH]c3ccccc23)C1C (stereo not given)	inactive
Cc1ccc(-c2c(C)n([O-])c3c([n+]2=O)CCCC3)o1	inactive
COc1ccccc1OCc1nnc(SCC(=O)NCc2ccco2)n1Cc1ccco1	inactive
COC(=O)c1cc2sccc2n1Cc1nc(-c2ccc(OC)cc2)oc1C	inactive
O=C(CSc1nc2ncc(Cl)cc2[nH]1)NCC(=O)Nc1ccc(F)c(F)c1F	inactive
Nc1ncnc2nc(SCC(=O)Nc3cccc(C(F)(F)F)c3)[nH]c12	inactive
c1cncc(CSc2ccc(-c3cccs3)nn2)c1	inactive
Cn1c(-c2ccc(CN3CCCCC3)o2)nc2ccccc21	inactive
CCN(CC)S(=O)(=O)c1ccc(/C(O)=C(\C#N)c2nc3ccccc3n2C)cc1	inactive
COc1ccc(CNc2nc3ccccc3n2C)c(O)c1	inactive
CC1=C(c2ccccc2)SC2=NCCN21	inactive
COCc1[nH]nc2c1C(c1c(F)cccc1Cl)C(C#N)=C(N)O2 (stereo not given)	inactive
CC1(C)CC(N2CCN(c3ccccc3)CC2)=CC(=[N+]2CCCC2)C1	inactive
CC1CCC[C@H](O)CCCCCc2cc(O)cc(O)c2C(=O)O1 (stereo not given in full)	inactive
CC1=C(C#N)CCC(=O)N1Cc1c(C)cc(C)cc1C	inactive
O=[N+]([O-])c1ccc(/C=N/NC(=S)Nc2ccc(Cl)cc2Cl)s1	inactive
Nn1cnnc1N/N=C\c1ccc(-c2ccccc2[N+](=O)[O-])o1	inactive
COc1ccc(CNC(=O)CCC(=O)N2C[C@H]3C[C@H](C2)c2cccc(=O)n2C3)cc1	inactive
Cc1cc(NS(=O)(=O)c2ccc(NC(=O)C(C)Oc3ccc4c(C)cc(=O)oc4c3)cc2)no1 (stereo not given)	inactive
COc1cc(OC)nc(NC(=O)C(C)C)n1	inactive
